Measurements taken from the supplement of paper PMC7411054.

Legend:
Assay in all cases: phenotypically active (imaging signature differs from DMSO and reproducible) at any of 0.3-9 uM (binary (1 = active, 0 = inactive)); higher = active
Details in all cases: treatment time: 24 h
A549-ACTB-RAB5A = test system: A549-ACTB-RAB5A
Procedure, shortened: (§1)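 Fifteen reporter lines derived from A549, HepG2 and WPMY1 cells by gene editing, carrying BFP for segmentation plus GFP and RFP/FusionRed markers, were exposed to 0.3, 1, 3 or 9 µM for 24 h in four wells each and imaged live. Live-cell features from each well were normalised to solvent control wells. A well set counted as deviating when ≥3 of 4 wells lay beyond the 95th percentile of control Euclidean distances, and as reproducible when the median replicate Pearson correlation exceeded the 95th percentile of non-replicates. Phenotypic activity was assigned only when both criteria were met.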

A549-CANX-COX4 = test system: A549-CANX-COX4
Procedure, shortened: as §1

A549-GM130-SQSTM1 = test system: A549-GM130-SQSTM1
Procedure, shortened: as §1

A549-TP53BP1-CLTA = test system: A549-TP53BP1-CLTA
Procedure, shortened: as §1

A549-TUBA1B-RELA = test system: A549-TUBA1B-RELA
Procedure, shortened: as §1

HepG2-ACTB-RAB5A = test system: HepG2-ACTB-RAB5A
Procedure, shortened: as §1

HepG2-CANX-COX4 = test system: HepG2-CANX-COX4
Procedure, shortened: as §1

HepG2-GM130-SQSTM1 = test system: HepG2-GM130-SQSTM1
Procedure, shortened: as §1

HepG2-TP53BP1-CLTA = test system: HepG2-TP53BP1-CLTA
Procedure, shortened: as §1

HepG2-TUBA1B-RELA = test system: HepG2-TUBA1B-RELA
Procedure, shortened: as §1

WPMY1-ACTB-RAB5A = test system: WPMY1-ACTB-RAB5A
Procedure, shortened: as §1

WPMY1-CANX-COX4 = test system: WPMY1-CANX-COX4
Procedure, shortened: as §1

WPMY1-GM130-SQSTM1 = test system: WPMY1-GM130-SQSTM1
Procedure, shortened: as §1

WPMY1-TP53BP1-CLTA = test system: WPMY1-TP53BP1-CLTA
Procedure, shortened: as §1

WPMY1-TUBA1B-RELA = test system: WPMY1-TUBA1B-RELA
Procedure, shortened: as §1

Measured: phenotypically active

CN1CC(=O)N2[C@H](c3ccc4c(c3)OCO4)c3[nH]c4ccccc4c3C[C@@H]2C1=O [tadalafil]
inactive: A549-ACTB-RAB5A 0 | A549-CANX-COX4 0 | A549-GM130-SQSTM1 0 | A549-TP53BP1-CLTA 0 | A549-TUBA1B-RELA 0 | HepG2-ACTB-RAB5A 0 | HepG2-CANX-COX4 0 | HepG2-GM130-SQSTM1 0 | HepG2-TP53BP1-CLTA 0 | HepG2-TUBA1B-RELA 0 | WPMY1-ACTB-RAB5A 0 | WPMY1-CANX-COX4 0 | WPMY1-GM130-SQSTM1 0 | WPMY1-TP53BP1-CLTA 0 | WPMY1-TUBA1B-RELA 0

CC[C@H]1OC(=O)[C@H](C)[C@@H](O[C@H]2C[C@@](C)(OC)[C@@H](O)[C@H](C)O2)[C@H](C)[C@@H](O[C@@H]2O[C@H](C)C[C@H](N(C)C)[C@H]2O)[C@](C)(O)C[C@@H](C)C(=O)[C@H](C)[C@@H](O)[C@]1(C)O [Erythromycin]
inactive: A549-ACTB-RAB5A 0 | A549-CANX-COX4 0 | A549-GM130-SQSTM1 0 | A549-TP53BP1-CLTA 0 | A549-TUBA1B-RELA 0 | HepG2-ACTB-RAB5A 0 | HepG2-CANX-COX4 0 | HepG2-GM130-SQSTM1 0 | HepG2-TP53BP1-CLTA 0 | HepG2-TUBA1B-RELA 0 | WPMY1-ACTB-RAB5A 0 | WPMY1-CANX-COX4 0 | WPMY1-GM130-SQSTM1 0 | WPMY1-TP53BP1-CLTA 0 | WPMY1-TUBA1B-RELA 0

C(=C/c1ccccc1)/CN1CCN(C(c2ccccc2)c2ccccc2)CC1 [cinnarazine]
inactive: A549-ACTB-RAB5A 0 | A549-CANX-COX4 0 | A549-GM130-SQSTM1 0 | A549-TP53BP1-CLTA 0 | A549-TUBA1B-RELA 0 | HepG2-ACTB-RAB5A 0 | HepG2-CANX-COX4 0 | HepG2-GM130-SQSTM1 0 | HepG2-TP53BP1-CLTA 0 | HepG2-TUBA1B-RELA 0 | WPMY1-ACTB-RAB5A 0 | WPMY1-CANX-COX4 0 | WPMY1-GM130-SQSTM1 0 | WPMY1-TP53BP1-CLTA 0 | WPMY1-TUBA1B-RELA 0

NC(=O)c1cccc(N)c1 [3-Aminobenzamide]
inactive: A549-ACTB-RAB5A 0 | A549-CANX-COX4 0 | A549-GM130-SQSTM1 0 | A549-TP53BP1-CLTA 0 | A549-TUBA1B-RELA 0 | HepG2-ACTB-RAB5A 0 | HepG2-CANX-COX4 0 | HepG2-GM130-SQSTM1 0 | HepG2-TP53BP1-CLTA 0 | HepG2-TUBA1B-RELA 0 | WPMY1-ACTB-RAB5A 0 | WPMY1-CANX-COX4 0 | WPMY1-GM130-SQSTM1 0 | WPMY1-TP53BP1-CLTA 0 | WPMY1-TUBA1B-RELA 0

Cc1cccc(Nc2cc(Cl)nc(SCC(=O)O)n2)c1C
inactive: A549-ACTB-RAB5A 0 | A549-CANX-COX4 0 | A549-GM130-SQSTM1 0 | A549-TP53BP1-CLTA 0 | A549-TUBA1B-RELA 0 | HepG2-ACTB-RAB5A 0 | HepG2-CANX-COX4 0 | HepG2-GM130-SQSTM1 0 | HepG2-TP53BP1-CLTA 0 | HepG2-TUBA1B-RELA 0 | WPMY1-ACTB-RAB5A 0 | WPMY1-CANX-COX4 0 | WPMY1-GM130-SQSTM1 0 | WPMY1-TP53BP1-CLTA 0 | WPMY1-TUBA1B-RELA 0

CN(C)CCOC(=O)C(c1ccccc1)C1(O)CCCC1 (stereo not given) [cyclopentolate]
inactive: A549-ACTB-RAB5A 0 | A549-CANX-COX4 0 | A549-GM130-SQSTM1 0 | A549-TP53BP1-CLTA 0 | A549-TUBA1B-RELA 0 | HepG2-ACTB-RAB5A 0 | HepG2-CANX-COX4 0 | HepG2-GM130-SQSTM1 0 | HepG2-TP53BP1-CLTA 0 | HepG2-TUBA1B-RELA 0 | WPMY1-ACTB-RAB5A 0 | WPMY1-CANX-COX4 0 | WPMY1-GM130-SQSTM1 0 | WPMY1-TP53BP1-CLTA 0 | WPMY1-TUBA1B-RELA 0

CC1=CC(=O)C2=C(C)CC[C@@H]3[C@H](OC(=O)[C@H]3C)[C@@H]12 [Leucomisine]
inactive: A549-ACTB-RAB5A 0 | A549-CANX-COX4 0 | A549-GM130-SQSTM1 0 | A549-TP53BP1-CLTA 0 | A549-TUBA1B-RELA 0 | HepG2-ACTB-RAB5A 0 | HepG2-CANX-COX4 0 | HepG2-GM130-SQSTM1 0 | HepG2-TP53BP1-CLTA 0 | HepG2-TUBA1B-RELA 0 | WPMY1-ACTB-RAB5A 0 | WPMY1-CANX-COX4 0 | WPMY1-GM130-SQSTM1 0 | WPMY1-TP53BP1-CLTA 0 | WPMY1-TUBA1B-RELA 0

COc1ccc(CCN(C)CCCN2CCc3cc(OC)c(OC)cc3CC2=O)cc1OC [zatebradine]
inactive: A549-ACTB-RAB5A 0 | A549-CANX-COX4 0 | A549-GM130-SQSTM1 0 | A549-TP53BP1-CLTA 0 | A549-TUBA1B-RELA 0 | HepG2-ACTB-RAB5A 0 | HepG2-CANX-COX4 0 | HepG2-GM130-SQSTM1 0 | HepG2-TP53BP1-CLTA 0 | HepG2-TUBA1B-RELA 0 | WPMY1-ACTB-RAB5A 0 | WPMY1-CANX-COX4 0 | WPMY1-GM130-SQSTM1 0 | WPMY1-TP53BP1-CLTA 0 | WPMY1-TUBA1B-RELA 0

COC(=O)/C=C/c1cccc(N(Cc2ccc(-c3ccc(N(C)C)cc3)cc2)C(=O)C2CCCCC2)c1 [fexaramine]
inactive: A549-ACTB-RAB5A 0 | A549-CANX-COX4 0 | A549-GM130-SQSTM1 0 | A549-TP53BP1-CLTA 0 | A549-TUBA1B-RELA 0 | HepG2-ACTB-RAB5A 0 | HepG2-CANX-COX4 0 | HepG2-GM130-SQSTM1 0 | HepG2-TP53BP1-CLTA 0 | HepG2-TUBA1B-RELA 0 | WPMY1-ACTB-RAB5A 0 | WPMY1-CANX-COX4 0 | WPMY1-GM130-SQSTM1 0 | WPMY1-TP53BP1-CLTA 0 | WPMY1-TUBA1B-RELA 0

COCC(=O)N[C@@H](Cc1ccc(-c2cc(Cl)cc(Cl)c2)cc1)[C@H](O)[C@@H](O)C(=O)O
inactive: A549-ACTB-RAB5A 0 | A549-CANX-COX4 0 | A549-GM130-SQSTM1 0 | A549-TP53BP1-CLTA 0 | A549-TUBA1B-RELA 0 | HepG2-ACTB-RAB5A 0 | HepG2-CANX-COX4 0 | HepG2-GM130-SQSTM1 0 | HepG2-TP53BP1-CLTA 0 | HepG2-TUBA1B-RELA 0 | WPMY1-ACTB-RAB5A 0 | WPMY1-CANX-COX4 0 | WPMY1-GM130-SQSTM1 0 | WPMY1-TP53BP1-CLTA 0 | WPMY1-TUBA1B-RELA 0

COc1ccc(C(=O)C2CCN(CC(=O)N(Cc3nc4c(c(=O)[nH]3)COCC4)CC3CC3)CC2)cc1
inactive: A549-ACTB-RAB5A 0 | A549-CANX-COX4 0 | A549-GM130-SQSTM1 0 | A549-TP53BP1-CLTA 0 | A549-TUBA1B-RELA 0 | HepG2-ACTB-RAB5A 0 | HepG2-CANX-COX4 0 | HepG2-GM130-SQSTM1 0 | HepG2-TP53BP1-CLTA 0 | HepG2-TUBA1B-RELA 0 | WPMY1-ACTB-RAB5A 0 | WPMY1-CANX-COX4 0 | WPMY1-GM130-SQSTM1 0 | WPMY1-TP53BP1-CLTA 0 | WPMY1-TUBA1B-RELA 0
